The nature of test [1]: Quantitative high throughput screen for delayed death inhibitors of the malarial parasite plastid, 48 hour incubation (AID 488752). Further: nearly all actives have a fitted effect of over 65% in size. Further: potency means the concentration at half of the fitted maximal effect. A digest of the protocol:
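Erythrocytes infected with P. falciparum carrying an integrated firefly luciferase reporter (2% hematocrit, 0.1% parasitemia final) were exposed to compounds in RPMI 1640/0.5% Albumax for 48 h at 37 C, 5% CO2. Growth inhibition was scored as reduced luminescence.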

Test [2] has as its target Thioredoxin reductase 1, cytoplasmic (Rattus norvegicus) (UniProt O89049). The experiment in a line: qHTS Assay for Substrates of Mammalian Selenoprotein Thioredoxin Reductase 1 (TrxR1) (AID 488772).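 Further: NADPH fluorescence in the first read after selenite addition and not the 8 min delta; series mostly up to about 57 µM; 0% is about no effect; a drop in NADPH fluorescence below the no-compound background marks a TrxR1 substrate.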 A digest of the protocol: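 Quantitative HTS in Tris-HCl buffer at pH 7.5 with EDTA and Tween-20, using rat TrxR1, 400 uM NADPH and 400 uM selenite (final). A fall in initial NADPH fluorescence relative to background marked substrate behaviour.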
(In general: Quantitative high-throughput screening tests each substance at several concentrations.)

Test [3] has the same target. Kind of test: qHTS Assay for Inhibitors of Mammalian Selenoprotein Thioredoxin Reductase 1 (TrxR1) (AID 488773).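 Further: drop in NADPH fluorescence over an 8 min run after selenite addition; series mostly up to about 57 µM; on the % scale 0 is the no-effect control and ±100 the full control effect; nearly all actives have a fitted effect of over 40% in size.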 The essentials:
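Steps: enzyme (90 nM) plus NADPH (400 uM final), 5 min at ~22 deg C; compound added, 15 min; selenite (400 uM final) added; fluorescence followed for 8 min. Concentration-response curves derived from the normalized delta values.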

Test [4] has as its target Flap endonuclease 1 (Homo sapiens) (UniProt P39748). The experiment in a line: qHTS Validation Assay for the Inhibitors of Human Flap endonuclease 1 (FEN1) (AID 488816). Further: on the % scale 0 is the no-effect control and ±100 the full control effect. A digest of the protocol:
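FEN1, dispensed as a 10 nM reagent, was preincubated with pin-transferred compounds for 15 min at room temperature before substrate was added (50 nM final). Plates were read at 0 and 15 min, and a four-parameter Hill equation was fitted to the concentration-response data.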

The target of test [5] is M-phase phosphoprotein 8 (Homo sapiens) (UniProt Q99549). Kind of test: qHTS Validation Assay for Inhibitors for MPP8 Chromodomain Interactions with Methylated Histone Tails (AID 488949). Further: top concentration of the series differs between compounds; on the % scale 0 is the no-effect control and ±100 the full control effect; nearly all actives have a fitted effect of over 55% in size. The essentials: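 MPP8 (50 nM) was pre-bound to 50 nM biotinylated H3(1-18)K9me3 peptide in PBS pH 7.4 with 0.01% Tween-20. Compounds were then added for 30 min at room temperature, and complex disruption was read by AlphaScreen with streptavidin donor and nickel-chelate acceptor beads.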
Sequence of M-phase phosphoprotein 8 (Homo sapiens) (Q99549 whole entry, looked up): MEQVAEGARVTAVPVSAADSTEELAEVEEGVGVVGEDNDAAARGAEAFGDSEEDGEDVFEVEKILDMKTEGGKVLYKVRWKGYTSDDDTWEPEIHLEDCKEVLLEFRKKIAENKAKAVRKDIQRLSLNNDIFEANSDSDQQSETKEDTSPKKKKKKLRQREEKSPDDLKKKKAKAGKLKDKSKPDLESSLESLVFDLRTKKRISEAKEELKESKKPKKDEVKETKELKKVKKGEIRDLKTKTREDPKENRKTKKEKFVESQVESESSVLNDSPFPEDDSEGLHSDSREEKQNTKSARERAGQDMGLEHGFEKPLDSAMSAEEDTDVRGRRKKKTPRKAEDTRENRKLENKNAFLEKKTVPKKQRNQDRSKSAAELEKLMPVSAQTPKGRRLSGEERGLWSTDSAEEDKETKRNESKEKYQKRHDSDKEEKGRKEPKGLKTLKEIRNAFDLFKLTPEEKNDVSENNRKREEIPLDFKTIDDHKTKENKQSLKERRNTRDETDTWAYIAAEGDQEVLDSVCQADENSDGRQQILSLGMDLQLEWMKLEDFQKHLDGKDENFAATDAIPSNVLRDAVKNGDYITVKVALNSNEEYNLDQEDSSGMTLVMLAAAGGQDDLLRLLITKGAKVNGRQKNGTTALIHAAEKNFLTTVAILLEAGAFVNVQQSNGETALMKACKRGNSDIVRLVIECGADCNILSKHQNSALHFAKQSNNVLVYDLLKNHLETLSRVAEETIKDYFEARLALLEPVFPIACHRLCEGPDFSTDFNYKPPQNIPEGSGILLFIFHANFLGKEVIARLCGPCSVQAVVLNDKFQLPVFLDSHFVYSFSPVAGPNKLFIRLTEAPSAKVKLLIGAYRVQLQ

For test [6], the target named is Methanococcus maripaludis chaperonin (MmCpn) (UniProt Q6LX38). The experiment in a line: High-Throughput Screening for Modulators of Cytosolic Chaperonin Activity: MmCpn Primary Screen (AID 488978).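 Further: 50 nM MmCpn enzyme hydrolysing 30 µM ATP at 37 °C; 0% is about no effect.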 A digest of the protocol:
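MmCpn at 50 nM final was preincubated 5 min at RT with compound. ATP was then added at 30 uM final for 10 min at 37 C. ADP formed was detected by Transcreener HTRF (665/590 nm).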

The target of test [7] is Transient receptor potential cation channel subfamily V member 1 (Homo sapiens) (UniProt Q8NER1). Kind of test: HTS Assay for Compounds that Act as Enhancers of the Vanilloid Receptor 1 (AID 488979). Further: 0% is about no effect. A digest of the protocol: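 TRPV1-expressing cells loaded with Fluo-8 calcium dye; compounds added and calcium influx read kinetically for 3 min (agonist phase), then capsaicin at EC20 added and read 2 min more for enhancement. Fluorescence ex 480/em 520 nm.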
Sequence of Transient receptor potential cation channel subfamily V member 1 (Homo sapiens) (Q8NER1 whole entry, looked up): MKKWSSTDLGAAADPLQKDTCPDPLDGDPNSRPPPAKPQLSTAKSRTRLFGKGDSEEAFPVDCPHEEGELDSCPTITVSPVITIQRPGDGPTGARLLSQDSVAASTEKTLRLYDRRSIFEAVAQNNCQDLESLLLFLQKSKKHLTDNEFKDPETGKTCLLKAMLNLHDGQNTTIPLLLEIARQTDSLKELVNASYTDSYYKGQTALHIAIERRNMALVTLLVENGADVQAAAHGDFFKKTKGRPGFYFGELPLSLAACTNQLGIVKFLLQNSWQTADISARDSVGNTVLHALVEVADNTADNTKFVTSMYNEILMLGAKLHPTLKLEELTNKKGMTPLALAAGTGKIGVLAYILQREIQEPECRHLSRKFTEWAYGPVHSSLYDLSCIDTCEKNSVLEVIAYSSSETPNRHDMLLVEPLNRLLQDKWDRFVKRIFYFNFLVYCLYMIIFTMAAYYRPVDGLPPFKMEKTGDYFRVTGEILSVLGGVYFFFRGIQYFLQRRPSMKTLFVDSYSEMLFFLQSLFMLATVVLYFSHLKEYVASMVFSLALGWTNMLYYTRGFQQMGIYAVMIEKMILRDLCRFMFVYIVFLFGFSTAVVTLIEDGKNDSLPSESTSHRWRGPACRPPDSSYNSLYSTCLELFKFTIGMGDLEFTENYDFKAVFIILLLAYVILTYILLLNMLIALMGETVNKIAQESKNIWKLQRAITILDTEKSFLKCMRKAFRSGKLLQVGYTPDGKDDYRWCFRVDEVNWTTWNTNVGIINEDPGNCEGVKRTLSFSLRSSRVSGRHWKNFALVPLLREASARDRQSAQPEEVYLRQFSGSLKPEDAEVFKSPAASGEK

Test [8] concerns the target Thyrotropin receptor (Homo sapiens) (UniProt P16473). Kind of test: qHTS Assay for Antagonists of the Thyroid Stimulating Hormone Receptor (AID 488980). Further: series mostly up to about 58 µM; 0% is about no effect. A digest of the protocol:
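TSHR-transfected HEK293 cells (2000/well) in HEPES-buffered HBSS with 70 uM RO 20-1724 were stimulated with 4 nM TSH (EC80, final) in the presence of compound. cAMP was measured by HTRF competition after lysis and 30 min at RT.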

The target of test [9] is D(1A) dopamine receptor (Homo sapiens) (UniProt P21728). The experiment in a line: HTS Assay for Allosteric Agonists of the Human D1 Dopamine Receptor: Primary Screen for Potentiators (AID 488982). Further: 0% is about no effect. The essentials: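 Tetracycline-induced HEK293 T-REx cells force-coupled to calcium signalling were incubated overnight at 30 C and dye-loaded at room temperature. Calcium flux over 180 s after compound addition flagged agonists; a further 180 s read after EC20 dopamine flagged potentiators.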
Sequence of D(1A) dopamine receptor (Homo sapiens) (P21728 whole entry, looked up): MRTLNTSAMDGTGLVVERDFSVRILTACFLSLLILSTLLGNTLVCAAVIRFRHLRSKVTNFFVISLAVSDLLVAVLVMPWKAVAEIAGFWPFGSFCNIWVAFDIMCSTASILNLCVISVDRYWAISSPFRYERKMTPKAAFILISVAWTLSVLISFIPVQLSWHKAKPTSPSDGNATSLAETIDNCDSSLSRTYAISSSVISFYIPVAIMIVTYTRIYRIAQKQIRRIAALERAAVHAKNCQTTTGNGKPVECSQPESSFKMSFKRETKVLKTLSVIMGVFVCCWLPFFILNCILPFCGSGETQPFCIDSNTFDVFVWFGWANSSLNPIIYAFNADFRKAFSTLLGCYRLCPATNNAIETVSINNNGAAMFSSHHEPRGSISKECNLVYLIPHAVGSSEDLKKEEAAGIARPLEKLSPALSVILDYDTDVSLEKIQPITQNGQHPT

Test [10] has the same target. The experiment in a line: HTS Assay for Allosteric Agonists of the Human D1 Dopamine Receptor: Primary Screen for Antagonists (AID 488983).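 Further: calcium flux response to an EC80 dopamine challenge measured with no-wash dye; on the % scale 0 is the no-effect control and ±100 the full control effect; nearly all actives have a fitted effect of over 65% in size.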 The essentials: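 Tetracycline-induced HEK293 T-REx cells expressing force-coupled D1 were plated overnight at 30 C, dye-loaded for calcium, and read kinetically. Compounds were pinned in, then an EC80 dopamine challenge followed after 180 s to reveal antagonism.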

The nature of test [11]: Validation screen for small molecules that induce genotoxicity in human embryonic kidney (HEK293T) cells expressing luciferase-tagged ELG1 (AID 493106). Further: 0% is about no effect. A digest of the protocol:
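HEK293T cells expressing luciferase-tagged ELG1 were exposed to compound or DMSO vehicle for 16 hr at 37 °C, 5% CO2. Genotoxic stress raises ELG1 levels, so increased luciferase signal after ONE-Glo addition and 30 min at room temperature marks hits.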

Test [12] addresses Thyrotropin-releasing hormone receptor (Homo sapiens) (UniProt P34981). The experiment in a line: qHTS for Small Molecule Agonists and Allosteric Enhancers of Human TRH Receptor: Validation Screen for Agonists (AID 493127;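 active means calcium activation more than 3 SD above the typical response in the agonist read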;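 further: intracellular calcium rise by fluo-8 fluorescence before TRH EC20 addition; 0% is about no effect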). The following applies: TRH receptor agonist cell assay; at 2 µM; stronger effect = higher value. The essentials: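 TRHR-expressing cells were plated overnight in serum-containing medium, then loaded with fluo-8 calcium dye at room temperature for 30 min–1.5 h. After a 10 s baseline, compound was pin-transferred and calcium fluorescence (ex 480/em 530) read kinetically for agonist response.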

Test [13] can be described thus: Nrf2 qHTS screen for inhibitors: Validation (AID 493153; active means well fitted inhibition curve with a large enough effect in the main read-out, with a control signal flat, not every such curve was filed as active). The following applies: viability change: measured here: cytotoxicity max response. A digest of the protocol:
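A549 cells carrying an ARE-driven firefly luciferase reporter, in 5% FBS OPTI-MEM, were treated with compounds in concentration-response for 18-24 h at 37°C. Viability was read by CellTiter-Fluor fluorescence, then Nrf2 activity by luciferase luminescence.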

Test [14] in a line: qHTS for Inhibitors of Cell Surface uPA Generation: Validation Assay (AID 493164).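 Further: RAW 264.7 macrophage cells exposed to compound for 18 h; 0% is about no effect.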 A digest of the protocol: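 RAW 264.7, 4000 cells/well, o/n plating; cpd 7-pt 1:5 dilution 2.45 nM–38.3 uM final; 18 h, 37 C/5% CO2; ATP-Lite, 5 s luminescence exposure.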
Test [15] concerns the target Galactokinase (Homo sapiens) (UniProt P51570). Kind of test: qHTS Validation Assay for Inhibitors of Human Galactokinase (GALK) (AID 493189). Further: 0% is about no effect. The essentials:
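GALK (5 nM) with 35 uM ATP and 100 uM galactose in HEPES pH 8.0 with MgCl2, NaCl, DTT and BSA. Reaction ran 1 h at room temperature. Residual ATP read by Kinase-Glo Plus luminescence.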

Test [16] in a line: Validation screen for small molecules that induce DNA re-replication in SW480 colon adenocarcinoma cells (AID 504364). Further: 0% is about no effect. The essentials:
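SW480 cells seeded at 250 per well were exposed to compound or DMSO for 48 hr at 37 C, 5% CO2, then stained with Hoechst for 40 min. DNA content per nucleus was imaged (405 nm ex, 500-530 nm em).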

Test [17] concerns the target Chromobox protein homolog 1 (Homo sapiens) (UniProt P83916). Kind of test: qHTS Validation Assay for Inhibitors of HP1-beta Chromodomain Interactions with Methylated Histone Tails (AID 488953).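 Further: loss of AlphaScreen luminescence from HP1-beta binding biotinylated H3K9me3 peptide; series mostly up to about 110 µM; on the % scale 0 is the no-effect control and ±100 the full control effect; nearly all actives have a fitted effect of over 50% in size.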 A digest of the protocol: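 HP1-beta (50 nM) was preincubated 30 min at room temperature with biotinylated H3(1-18)K9me3 peptide (50 nM) in PBS pH 7.4, 0.01% Tween-20, then with compounds 30 min. AlphaScreen signal was read after streptavidin donor/nickel chelate acceptor beads (10 ug/mL final).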

Test [18] has as its target ATPase family AAA domain-containing protein 5 (Homo sapiens) (UniProt Q96QE3). Kind of test: Validation screen for small molecules that inhibit ELG1-dependent DNA repair in human embryonic kidney (HEK293T) cells expressing luciferase-tagged ELG1 (AID 493107).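 Further: cells co-treated with the DNA-damaging agent 5-fluorouridine alongside compound; series mostly up to about 46 µM; on the % scale 0 is the no-effect control and ±100 the full control effect; inhibitors lower the ELG1-luciferase luminescence signal; nearly all actives have a fitted effect of over 70% in size.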 The essentials: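 HEK293T cells expressing luciferase-tagged ELG1 were co-treated with 5-fluorouridine and compound or DMSO for 16 hr at 37 °C, 5% CO2. Luciferase activity was then read with ONE-Glo after 30 min at room temperature; suppressed signal indicates blocked ELG1 function.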

The target of test [19] is Peptidyl-prolyl cis-trans isomerase NIMA-interacting 1 (Homo sapiens) (UniProt Q13526). The experiment in a line: qHTS Validation Assay to Find Inhibitors of Pin1 (AID 504536; active means well fitted inhibition curve with a large enough effect in the polarisation, with a control signal flat, not every such curve was filed as active; the % refers to the polarisation;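 further: 0% = full Pin1 enzyme wells and -100% = no-enzyme wells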). The essentials:
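Fluorescence polarization competition: compounds (titration) displace HiFluor-488-labeled Pin1-1b peptide from Pin1 (0.3 uM final) in pH 7.5 HEPES buffer with DTT, 10 min at room temperature; %Activity normalized to no-enzyme wells, curves fitted.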

Results filed as inconclusive are left out. Activity calls are given as the source filed them. Unless noted, the call rests on the fitted dose curve; in most records, active means well fitted curve in the direction sought with a large enough effect; inconclusive means small, poorly fitted or top-dose-only effect, or another doubt; inactive means no such curve, though single readings can be large; an effect the other way counts as inactive or inconclusive.

Sequence of Thioredoxin reductase 1, cytoplasmic (Rattus norvegicus) (O89049 whole entry, looked up): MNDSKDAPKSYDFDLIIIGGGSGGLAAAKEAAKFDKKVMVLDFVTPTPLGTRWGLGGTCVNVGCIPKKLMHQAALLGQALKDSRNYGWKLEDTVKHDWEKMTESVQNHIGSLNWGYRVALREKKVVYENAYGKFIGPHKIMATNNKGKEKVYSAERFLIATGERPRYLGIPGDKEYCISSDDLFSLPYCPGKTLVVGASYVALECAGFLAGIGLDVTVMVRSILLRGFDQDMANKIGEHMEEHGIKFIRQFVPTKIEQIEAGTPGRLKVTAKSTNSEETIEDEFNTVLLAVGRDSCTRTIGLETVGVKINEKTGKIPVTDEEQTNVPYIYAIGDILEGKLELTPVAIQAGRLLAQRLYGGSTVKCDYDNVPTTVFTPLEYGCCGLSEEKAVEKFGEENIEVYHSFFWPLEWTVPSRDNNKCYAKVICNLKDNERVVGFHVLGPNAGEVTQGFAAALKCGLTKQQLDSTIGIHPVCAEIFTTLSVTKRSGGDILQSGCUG
Sequence of Methanococcus maripaludis chaperonin (MmCpn) (Q6LX38 1-543): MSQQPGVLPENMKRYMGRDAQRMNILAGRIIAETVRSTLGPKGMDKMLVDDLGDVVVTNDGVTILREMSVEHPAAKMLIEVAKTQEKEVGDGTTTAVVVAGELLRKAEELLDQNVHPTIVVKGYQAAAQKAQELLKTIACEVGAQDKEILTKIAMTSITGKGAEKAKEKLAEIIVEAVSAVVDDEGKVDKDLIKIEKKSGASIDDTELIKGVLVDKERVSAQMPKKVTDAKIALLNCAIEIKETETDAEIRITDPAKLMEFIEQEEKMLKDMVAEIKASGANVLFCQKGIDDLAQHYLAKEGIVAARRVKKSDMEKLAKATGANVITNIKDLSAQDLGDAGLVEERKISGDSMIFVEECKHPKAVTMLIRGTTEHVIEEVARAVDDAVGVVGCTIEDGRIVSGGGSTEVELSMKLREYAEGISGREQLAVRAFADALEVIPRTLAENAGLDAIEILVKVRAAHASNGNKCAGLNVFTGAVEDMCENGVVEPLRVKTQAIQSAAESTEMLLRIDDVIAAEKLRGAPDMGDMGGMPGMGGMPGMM
Sequence of Galactokinase (Homo sapiens) (P51570 whole entry, looked up): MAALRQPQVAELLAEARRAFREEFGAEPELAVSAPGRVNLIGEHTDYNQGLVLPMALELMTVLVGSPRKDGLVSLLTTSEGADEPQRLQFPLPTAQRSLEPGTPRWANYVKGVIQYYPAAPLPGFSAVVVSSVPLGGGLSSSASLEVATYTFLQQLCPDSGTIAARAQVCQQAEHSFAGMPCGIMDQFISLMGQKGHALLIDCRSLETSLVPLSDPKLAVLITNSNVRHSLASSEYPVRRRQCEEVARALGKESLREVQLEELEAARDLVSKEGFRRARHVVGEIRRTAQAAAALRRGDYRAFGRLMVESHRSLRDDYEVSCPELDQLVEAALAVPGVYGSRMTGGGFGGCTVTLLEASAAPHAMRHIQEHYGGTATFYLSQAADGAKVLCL
Sequence of Flap endonuclease 1 (Homo sapiens) (P39748 whole entry, looked up): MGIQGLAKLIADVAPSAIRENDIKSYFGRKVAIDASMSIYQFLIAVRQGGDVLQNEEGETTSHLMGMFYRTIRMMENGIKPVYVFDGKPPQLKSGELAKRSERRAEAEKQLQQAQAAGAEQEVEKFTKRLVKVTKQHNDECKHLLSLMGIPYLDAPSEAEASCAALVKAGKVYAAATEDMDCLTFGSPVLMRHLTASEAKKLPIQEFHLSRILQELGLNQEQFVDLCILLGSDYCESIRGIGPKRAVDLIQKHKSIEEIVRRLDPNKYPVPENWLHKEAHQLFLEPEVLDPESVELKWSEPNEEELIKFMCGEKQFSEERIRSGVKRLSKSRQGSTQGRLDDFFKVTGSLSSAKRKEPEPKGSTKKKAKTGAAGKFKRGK
Sequence of Thyrotropin-releasing hormone receptor (Homo sapiens) (P34981 whole entry, looked up): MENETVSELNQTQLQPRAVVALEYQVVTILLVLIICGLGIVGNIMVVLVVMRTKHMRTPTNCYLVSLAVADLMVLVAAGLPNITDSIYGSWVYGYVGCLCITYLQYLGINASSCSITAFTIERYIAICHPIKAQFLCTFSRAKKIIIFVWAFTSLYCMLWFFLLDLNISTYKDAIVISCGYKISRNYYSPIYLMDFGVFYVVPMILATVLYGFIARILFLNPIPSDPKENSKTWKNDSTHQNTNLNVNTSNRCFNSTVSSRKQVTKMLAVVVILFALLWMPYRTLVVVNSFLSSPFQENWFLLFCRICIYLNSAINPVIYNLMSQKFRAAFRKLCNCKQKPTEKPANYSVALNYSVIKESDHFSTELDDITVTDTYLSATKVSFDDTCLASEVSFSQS
Sequence of Chromobox protein homolog 1 (Homo sapiens) (P83916 whole entry, looked up): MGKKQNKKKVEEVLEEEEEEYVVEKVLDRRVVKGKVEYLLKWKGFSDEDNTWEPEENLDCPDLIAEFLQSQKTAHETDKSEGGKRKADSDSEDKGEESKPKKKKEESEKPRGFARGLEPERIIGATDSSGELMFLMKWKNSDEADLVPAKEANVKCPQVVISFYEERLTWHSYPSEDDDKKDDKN
Sequence of Peptidyl-prolyl cis-trans isomerase NIMA-interacting 1 (Homo sapiens) (Q13526 whole entry, looked up): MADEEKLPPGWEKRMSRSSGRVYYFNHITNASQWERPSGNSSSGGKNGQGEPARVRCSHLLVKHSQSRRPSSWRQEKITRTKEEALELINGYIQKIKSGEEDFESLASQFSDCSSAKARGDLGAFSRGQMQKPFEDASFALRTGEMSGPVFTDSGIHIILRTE

Turning to `Oc1ccc(O)cc1`, the Potency in test [1] was 8.28 µM (active). The outcome in test [2], in test [3], in test [4], in test [6], in test [7] and in test [8] was inactive. Besides, the result in [9], in test [11], in [13], in test [14], in test [15] and in test [16] was inactive. The Potency result in test [5] and in [10] was “inactive” throughout. In test [12], the activation was 0.688% (inactive). Further, in test [13], the viability change was -9.14%.
`CC(C)C[C@H]1C(=O)N2CCC[C@H]2[C@]2(O)O[C@](NC(=O)[C@@H]3C=C4c5cccc6[nH]c(Br)c(c56)C[C@H]4N(C)C3)(C(C)C)C(=O)N12`: the molecule was called inactive in [2], in [3], in [4], in test [6] and in [14]. Besides, the Potency result in test [5] was “inactive”.
Regarding `CN=C(NC#N)Nc1ccc(C2=NNC(=O)CC2C)cc1` (configuration not stated), the Potency entry in test [1] and in [5] was “inactive” throughout. The outcome in test [7], in test [8], in test [15] and in test [16] was inactive.
For `CCC(NC(C)C)C(O)c1ccc(O)c(O)c1` (configuration not stated), the Potency entry in test [1], in [5], in test [17], in test [10] and in test [18] was “inactive” in each case. In addition, the call in [2], in test [4], in test [6], in test [7], in test [8] and in [9] was inactive. Moreover, the result in test [11], in test [13], in test [14], in test [15], in test [16] and in test [19] was inactive. Besides, the activation in [12] is 0.625% (inactive). In addition, the viability change in [13] is -19.1%.
For the molecule `N[C@@H](Cc1cnc[nH]1)C(=O)O`, the Potency result in test [1], in test [5], in test [17] and in test [10] was “inactive” in each case. Further, the result in [2], in test [3], in test [4], in test [6], in test [7] and in [8] was inactive. In addition, the result in test [9], in [11], in test [13], in test [14], in [15] and in [16] was inactive. Besides, the molecule was called inactive in test [19]. Besides, in test [12], the activation is 0.0625% (inactive). Moreover, the viability change in [13] amounted to 0.846%.
